This note sets out measurements from PubChem BioAssay AID1851 (National Center for Advancing Translational Sciences (NCATS), 2009).

Hit rate of the full screen: of about 16,000 compounds, about 5,700 (36%) were called active. About 24% were inconclusive and are not listed. The call rests on the fitted dose curve; in most records, active means well fitted curve in the direction sought with a large enough effect; inconclusive means small, poorly fitted or top-dose-only effect, or effect the other way; inactive means no such curve, though single readings can be large or run the other way. The list shows a part of the results.
On the % scale 0 is the no-effect control and ±100 the full control effect.

For the test, the target named is Cytochrome P450 1A2 (Homo sapiens) (UniProt P05177). In words: Cytochrome panel assay with activity outcomes. Particulars: recombinant CYP, pro-luciferin dealkylation, luminescence, p450-cyp1a2; series mostly up to 57.1 µM; activity, negative = inhibition: at the top concentration.
Chain of Cytochrome P450 1A2 (Homo sapiens) (P05177 whole entry, looked up): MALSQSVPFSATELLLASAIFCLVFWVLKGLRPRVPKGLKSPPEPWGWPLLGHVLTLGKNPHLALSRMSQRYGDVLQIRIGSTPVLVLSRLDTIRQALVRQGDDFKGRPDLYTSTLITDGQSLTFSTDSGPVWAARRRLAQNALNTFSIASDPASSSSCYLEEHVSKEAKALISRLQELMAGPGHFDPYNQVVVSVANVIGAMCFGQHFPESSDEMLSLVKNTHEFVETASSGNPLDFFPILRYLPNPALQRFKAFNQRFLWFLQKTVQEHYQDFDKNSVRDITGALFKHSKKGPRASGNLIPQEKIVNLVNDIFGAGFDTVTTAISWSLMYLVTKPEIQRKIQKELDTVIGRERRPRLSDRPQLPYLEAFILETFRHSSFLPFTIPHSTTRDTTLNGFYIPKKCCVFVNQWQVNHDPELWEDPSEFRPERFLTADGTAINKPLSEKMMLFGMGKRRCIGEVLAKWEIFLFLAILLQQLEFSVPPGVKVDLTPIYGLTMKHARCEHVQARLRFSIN
As a reminder, the AC50 is the concentration giving half of the maximal activity seen. In the case of `COc1ccc(/C=C(\C#N)C(N)=O)c(OC)c1`, the AC50 was 1.58 µM (active).
On to `CCN1C(=O)[C@H]2[C@H]3[C@H](O)[C@H](O)C/C(=N/OC)[C@@H]3CC[C@@H]2C1=O`, for which the “activity, negative = inhibition” value is -3.89% [at 11.4 µM] (inactive).
Still for that read-out and setting: to `O=C(c1csnn1)N1CCC[C@@]2(CCN(Cc3nccs3)C2)C1` belongs -3.58% (inactive).
For `CN1CCN(CC(O)c2ccccc2)CC1` (centres undefined), the “activity, negative = inhibition” value was 1.6% (inactive).
Turning to `CN1CCCN(C)C1c1cc([N+](=O)[O-])ccc1O`, the activity, negative = inhibition is -14.3% [at 11.4 µM] (inactive).
As to `CCN(CC)CCOc1ccc(/C(=C(\Cl)c2ccccc2)c2ccccc2)cc1`, the AC50 is 12.6 µM (active).
In the case of `COc1cccc(N(C(=O)Cn2nnc(-c3ccc(C)cc3)n2)C(C(=O)NC(C)(C)C)c2c[nH]c3ccccc23)c1` (centres undefined), the “activity, negative = inhibition” value was -7.1% (inactive).
On to `CCC(C)(C)n1nnnc1C(C(C)C)N(Cc1ccco1)Cc1cc2cc3c(cc2[nH]c1=O)OCO3` (centres undefined), for which the AC50 was 14.1 µM (active).
`COc1ccc(NC(=O)N2CC3(CCN(C(=O)c4ccco4)CC3)C2)cc1`: the “activity, negative = inhibition” value was -9.08% (inactive).
In the case of `Cc1cc(NC(=O)CN2C(=O)NC(C)(c3ccc(OC(F)F)cc3)C2=O)no1` (centres undefined), the “activity, negative = inhibition” value is -13.6% (inactive).
As to `CCOc1ccc(N(CCC#N)S(=O)(=O)c2ccc(OC)cc2)cc1`, the “activity, negative = inhibition” value is 2.01% (inactive).
On to `Cn1nc(C(F)(F)F)c(/C=N/OCc2c(Cl)cccc2Cl)c1Cl`, for which the AC50 is 1.26 µM (active).
Turning to `Cc1[nH]n(C(C)(C)C)c(=O)c1Sc1ccccc1`, the “activity, negative = inhibition” value was 14.3% (inactive).
For `Cc1ccc(C)c(CN2C(=O)C3CCCN3c3ccc(C#N)cc32)c1` (centres undefined), the concentration at half-maximal activity (AC50) was 12.6 µM (active).
Still for that read-out and setting: with `COC(=O)c1ccc(NC(=S)NC2CCCCC2)cc1` the figure was 14.1 µM (active).
For `Cc1cccc(OCCSCc2nc3ccccc3[nH]2)c1`, the AC50 is 2.24 µM (active).
As to `c1coc(CN2CCN(C(c3cccs3)c3nnnn3C3CCCC3)CC2)c1` (centres undefined), the “activity, negative = inhibition” value is -10.2% (inactive).
For the compound `CCNC(=S)NNC(=O)c1cc(C2CC2)nc2ccccc12`, the concentration at half-maximal activity (AC50) was 8.91 µM (active).
For the compound `CN1CC[C@@]2(CCCN(C(=O)c3cccn3C)C2)C1`, the “activity, negative = inhibition” value was 10.5% (inactive).
With `CCCN(CC1CC1)c1nc(C)nc(Nc2c(Cl)cc(Cl)cc2Cl)c1Cl`, the “activity, negative = inhibition” value was -15.7% (inactive).
Turning to `Cc1noc(C)c1-c1nc(Nc2ccc(F)cc2)c2ccccc2n1`, the AC50 was 0.251 µM (active).
As to `COc1ccc(-n2c(=O)c(C)nc3cnc(N4CCNCC4)nc32)cc1`, the half-maximal activity concentration (AC50) is 15.8 µM (active).
The same measure, in the same setting: to `COc1ccccc1-c1cncnc1NCc1ccccc1` belongs 12.6 µM (active).
Turning to `CN(CCO)Cc1ncccc1O`, the activity, negative = inhibition is -10% [at 2.29 µM] (inactive).
Same read-out and setting: with `COC(=O)N1CCC2(CCN(C(=O)Nc3ccccc3)CC2)CC1` the figure was -5.21% (inactive).
For the compound `CC(C(=O)Nc1ccccc1Sc1ccccc1)N(c1ccccc1)S(C)(=O)=O` (centres undefined), the “activity, negative = inhibition” value was -5.72% (inactive).
Still for that read-out and setting: to `CC(=O)OC1CCC(OC(C)=O)c2c1n([O-])c(C)c(C)[n+]2=O` (centres undefined) belongs -11.4% (inactive).
The same measure, in the same setting: with `Cc1ccc(OCC(=O)N2CCN(c3ccc([N+](=O)[O-])c(N4CCOCC4)c3)CC2)cc1` the figure was -14% (inactive).
For `COc1cccc(C(=O)N(Cc2ccccc2)Cc2cc3cc4c(cc3[nH]c2=O)OCCO4)c1`, the concentration at half-maximal activity (AC50) is 14.1 µM (active).
With `CCCCOC(=O)Nc1ccc(C)c(Cl)c1`, the half-maximal activity concentration (AC50) was 4.47 µM (active).
Regarding `O=C1Nc2ccccc2Nc2ncccc21`, the AC50 was 2.24 µM (active).
`COCCn1c(=O)c(-c2ccc(Cl)cc2)nc2cnc(OC)nc21`: the AC50 was 0.398 µM (active).
The same measure, in the same setting: to `CCn1c(=N)c(S(=O)(=O)c2ccc(F)cc2)cc2c(=O)n3ccccc3nc21` belongs 1.58 µM (active).
As for `CCn1c(SCc2cccc(C)c2)nnc1-c1ccc(C)cc1`, the AC50 was 17.8 µM (active).
Regarding `COc1ccc(C(=O)N2CCC[C@@]3(CCN(Cc4ccc(C#N)cc4)C3)C2)cc1`, the “activity, negative = inhibition” value was -20.7% (inactive).
As for `CC[C@@H](Nc1ncnc2nc[nH]c12)C(=O)O`, the activity, negative = inhibition was -2.91% [at 11.4 µM] (inactive).
The same measure, in the same setting: to `C[C@H]1CN(CCO)CCN1c1ccccc1` belongs -18.4% [at 11.4 µM] (inactive).
As to `COc1cccc(-c2cncnc2NCCc2cnc[nH]2)c1`, the concentration at half-maximal activity (AC50) is 0.398 µM (active).
`CCOC(=O)CCN1C(=O)[C@H]2[C@H]3[C@H](O)[C@H](O)C/C(=N/OCC(C)C)[C@@H]3CC[C@@H]2C1=O`: the “activity, negative = inhibition” value is -8.45% [at 11.4 µM] (inactive).
As for `CC1(C)CC(NCc2ccc3c(c2)OCO3)CCO1` (centres undefined), the “activity, negative = inhibition” value is -15.5% (inactive).
Regarding `O=c1[nH]c(=S)[nH]c2c1CN(CCCN1CCOCC1)CN2`, the activity, negative = inhibition is -13.5% [at 2.29 µM] (inactive).
Consider `Cc1cccc(CNc2cc(-c3ccc(C(=O)N(C)C)cc3)ncn2)c1`, for which the AC50 was 15.8 µM (active).
`COc1ccccc1CCn1c(=O)c(-c2cn(C)c3ccccc23)nc2cncnc21`: the AC50 was 1.26 µM (active).
In the case of `CCCn1nc2cc(C(=O)NCCc3ccc(C)cc3)ccc2c1OCC`, the “activity, negative = inhibition” value is -23.8% (inactive).
With `COc1cc(N=C(N)N=C(N)N)c2ncccc2c1`, the concentration at half-maximal activity (AC50) was 0.398 µM (active).
Consider `C/C(=C\C1CCCCC1)C(NC(=O)c1ccc(C(F)(F)F)cc1)c1ccc(-c2ccccc2)cc1` (centres undefined), for which the “activity, negative = inhibition” value was 4.8% (inactive).
For the compound `COc1cccc(-c2nccc(NCc3ccc(OC)cc3OC)n2)c1`, the concentration at half-maximal activity (AC50) was 1 µM (active).
On the same count and under the same terms, with `Cc1ccc(C(=O)N2CCN(c3ccc(C(F)(F)F)cn3)CC2)cc1` the figure was 14.1 µM (active).
For the compound `O=C(O)CCC(=O)N1CCOc2ccc(Cl)cc21`, the AC50 entry is “inactive”.
